Screening results deposited in PubChem BioAssay by Sanford-Burnham Center for Chemical Genomics.
Shown are actives, neighbours in structure and some others; about 4% of the full set was active somewhere.
TIM10 inh: growth inhibitors of isogenic TIM10 control yeast, primary screen, counter-screen for tim10-1 yeast inhibitor project, luminescence, uHTS. S. cerevisiae TIM10 strain growth, BacTiter-Glo luminescence, 24 h. inhibition, % at 10 µM. actives 1.4% (n = 330,000);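 active = inhibition of 40% or more at the single tested concentration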;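 note: wild-type TIM10 isogenic control strain grown at permissive 25 °C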
NLRP3 yeast inh: NALP3 inflammasome inhibitors in reconstituted yeast, primary screen, luminescence, uHTS. Yeast reconstituted NLRP3/ASC/caspase-1, beta-gal luminescence, 24 h. inhibition, % at 10 µM. actives 0.39% (n = 330,000). AID 2825, 2010;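 active = inhibition of 50% or more; inactive = inhibition below 50%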
tim23-1 inh: growth inhibitors of tim23-1 mutant yeast, primary screen, luminescence, uHTS. S. cerevisiae tim23-1 growth, BacTiter-Glo luminescence, 24 h. inhibition, % at 20 µM. actives 1.3% (n = 330,000). AID 463212, 2010;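 active = growth inhibition of the mutant yeast at or above 50%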;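 note: temperature-sensitive mutant grown at 25 °C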
NALP1 inh: NALP1 inflammasome inhibitors in reconstituted yeast, colorimetric, S. cerevisiae, triplicate retest. S. cerevisiae NALP1/ASC/caspase-1 growth, X-gal OD620, 72 h. inhibition, % at 10 µM. actives 0.61% (n = 280,000); in the data active = inhibition mostly above about 24%, no sharp cut-off; inactive = mostly below about 32%
tim10-1 inh: growth inhibitors of tim10-1 mutant yeast, primary screen, luminescence, uHTS; S. cerevisiae tim10-1 ts strain growth, BacTiter-Glo, 24 h; inhibition, % at 20 µM; actives 2.2% (n = 330,000); AID 463190, 2010;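 active = inhibition of at least 40%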;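 note: mutant grown at 25 °C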
tim10-1 confirm: growth inhibitors of tim10-1 mutant yeast, confirmation, single concentration, luminescence, S. cerevisiae; shares compounds with tim10-1 inh; S. cerevisiae tim10-1 ts strain growth, BacTiter-Glo, 24 h; inhibition, % at 20 µM; actives 56% (n = 7,400); AID 463213, 2010;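 active = inhibition of yeast growth at or above a set limit in either of two repeat tests at 20 µM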;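 note: tim10-1 mutant grown at permissive 25 °C to find synthetic lethal compounds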
Numbers stand for hits; - = inactive; . = no result shown.

SMILES | TIM10 inh | NLRP3 yeast inh | tim23-1 inh | NALP1 inh | tim10-1 inh | tim10-1 confirm
CCc1ccc([C@@H]2CC=C(C(=O)O)[C@H](c3ccccc3F)N2S(=O)(=O)c2ccc(C)cc2)cc1 | - | - | - | . | 41 | -
Cc1ccc(C2CC2C(=O)NNC(=S)Nc2cccc(C)c2)cc1 (centres undefined) | - | - | - | - | 49 | -
CN(C)C1(CNC(=O)C2CCC(=O)N(CCc3ccc(Cl)cc3)C2)CCCCC1 (centres undefined) | - | - | - | - | - | .
COc1ccc(C(=O)N2CCN(CCc3ccccc3)CC2)cc1[N+](=O)[O-] | - | - | - | - | - | .
CCOC(=O)COc1ccc(/C=C/[N+](=O)[O-])c(OCC(=O)OCC)c1 | - | - | - | - | 42 | 49
CCOC(=O)c1c(NC(=O)CSc2nnc(CNc3ccc(OC)cc3)n2C)sc(C)c1C | - | - | - | - | 41 | -
Cc1ccc(CNC(=O)CN(C)S(=O)(=O)c2cccs2)cc1 | - | - | - | - | - | .
C[C@@]12CCC=C[C@H]1[C@H](c1ccc3ccccc3c1)N(Cc1ccccc1)C2=O | - | - | - | - | 52.2 | 53.0
O=C(NCCCN1CCCC1=O)c1c(O)nc2sccn2c1=O | - | - | - | . | - | .
CNC(=O)COC(=O)/C=C/c1cn(-c2ccccc2)nc1-c1ccc2c(c1)OCCO2 | - | - | - | - | 41 | 29
CC(C)C(c1nnnn1Cc1ccco1)N1CCN(c2cccc(Cl)c2)CC1 (centres undefined) | - | - | - | - | 41.1 | -
COc1ccccc1C(=O)NNC(=O)c1ccc(Br)cc1 | - | - | - | - | - | .
Cc1ccc(NC(=O)c2ccc([N+](=O)[O-])o2)cc1C | - | - | - | - | - | .
O=C1C(c2ccc(F)cc2)N(Cc2ccc3c(c2)OCO3)C(=O)CN1C1CCCC1 (centres undefined) | - | - | - | - | - | .
Fc1ccc(C2=Nn3c(nnc3-c3n[nH]c4c3CCC4)SC2)cc1 | - | - | - | - | - | .
CN(C)C(=O)C12CCC(C)(c3nc4ccccc4nc31)C2(C)C (centres undefined) | - | - | - | - | 42.1 | -
Cc1ccc(CNc2nc(Cl)c(C#N)s2)cc1 | - | - | - | - | - | .
C=C1CCC[C@]2(C)C[C@H]3OC(=O)C(CNCCN(CC)CC)[C@H]3CC12 (some centres undefined) | - | - | - | - | 52 | 48
CCCCn1c(-c2csc3c2CCC(C)C3)n[nH]c1=S (centres undefined) | - | - | - | - | 51 | -
O=C(Nc1ccc(S(=O)(=O)N2CCCCC2)cc1)c1ccc(F)cc1 | - | - | - | - | 49.5 | 47.5
CCOC(=O)c1cn[nH]c1NC(=S)Nc1ccc(Cl)cc1 | - | - | - | - | 40.6 | -
CC(C)(C)NC(=O)C(c1ccncc1)N(Cc1ccco1)C(=O)c1ccc(-c2ccccc2)[nH]1 (centres undefined) | - | - | - | - | 52 | 42
Cn1c(-c2ccccc2)cc2ccccc21 | - | - | - | - | - | .
Cc1cccc(NC(=S)NC(=O)C2CC2)c1 | - | - | - | - | - | .
O=C(OC1CCCCC1=O)c1cc(Cl)ccc1[N+](=O)[O-] (centres undefined) | - | - | - | - | 45 | 39
SMILES | TIM10 inh | NLRP3 yeast inh | tim23-1 inh | NALP1 inh | tim10-1 inh | tim10-1 confirm
Cc1cccc2c(N=O)c(O)n(CCc3ccccc3)c12 | - | - | - | - | 41.0 | -
CCCC(c1nnnn1Cc1cccs1)N1CCN(c2ccc(OC)cc2)CC1 (centres undefined) | - | - | - | - | 42.8 | -
Cn1c(N)c(C(=O)COC(=O)c2ccccc2C(=O)c2ccc(Cl)c([N+](=O)[O-])c2)c(=O)n(C)c1=O | - | - | - | . | - | .
COc1ccc(-c2oc3ccc(-c4cc(OC)c(OC)c(OC)c4)cc3c2-c2ccc(OC)nc2)cc1 | - | - | - | - | - | .
Cc1cc(C)cc(NC(=O)Cc2ccc(S(=O)(=O)N3CCCC3)s2)c1 | - | - | - | . | - | .
O=[N+]([O-])c1cccc(/C=N/NC2=NCCCCC2)c1 | - | - | - | - | - | .
COc1ccc(N(C)C(=O)c2ccc(NC(=O)CCS(=O)(=O)c3cccs3)cc2)cc1 | - | - | - | - | - | .
CCCN1CCc2c(sc3nc(SCC)n(-c4ccccc4)c(=O)c23)C1 | - | - | - | - | - | .
O=C(Nc1nc2ccc(F)cc2s1)c1cccs1 | - | - | - | - | 41 | 32
CCCc1ccc2oc(C(=O)N3CCC(C(N)=O)(N4CCCCC4)CC3)c(C)c2c1 | - | - | - | - | 42 | -
CS(=O)(=O)c1ccc(Sc2nc3ccccc3[nH]2)c([N+](=O)[O-])c1 | - | - | - | - | - | .
CCC(Oc1ccccc1)C(=O)Nc1ncc([N+](=O)[O-])s1 (centres undefined) | - | - | - | - | 42 | 55
O=C(Cn1nc(C(F)(F)F)c2c1CCC2)NCc1ccc(Cl)cc1 | - | - | - | - | 41 | -
COc1cccc(Nc2nnc(SCC3CCCCO3)s2)c1 (centres undefined) | - | - | - | - | - | .
S=c1nc(Cc2ccccc2)[nH]c2ccccc12 | - | - | - | - | 43 | -
COc1ccc(NC(=O)CC(c2ccco2)C(C)C)cc1 (centres undefined) | - | - | - | - | - | .
Cn1c(NC(=O)c2ccc(S(=O)(=O)N3CCOCC3)cc2)cc(=O)n(C)c1=O | - | - | - | - | - | .
COc1cccc(OC)c1C(=O)Nc1ccc(Br)c(C(=O)c2ccccc2)c1 | - | - | - | - | 40.6 | -
Cc1ccc(-n2nc3c4c(cccc4c2=O)-c2ccccc2-3)cc1 | - | - | - | - | 42 | -
COc1ccc(OC)c(NC(=O)Cc2coc3ccc4ccccc4c23)c1 | - | - | - | - | 42 | -
CCN(CC)c1ccc(N=Cc2cc(Br)ccc2O)cc1 | - | - | - | - | - | .
Cc1ccc2[nH]c(C)c(/C=C/c3cc[n+](C)cc3)c2c1 | - | - | - | - | 51 | -
O/N=C(/c1ccc(Cl)cc1)C1CC1c1ccccc1 (centres undefined) | - | - | - | - | 51 | -
N/C(=N\OC(=O)c1cccc(Br)c1)c1ccncc1 | - | - | - | - | 41 | 35
FC(F)Oc1ccc(NC(=S)NCc2ccccc2)cc1 | - | - | - | - | - | .
CN(NS(=O)(=O)c1ccc(Cl)cc1)c1ncc(C(F)(F)F)cc1Cl | - | - | - | - | 42.5 | -
CC(C)OC(=O)/C(C#N)=C/c1c[nH]c2ccccc12 | - | - | - | - | 42 | -
Cc1nnc(SCC(=O)Nc2cc(Cl)ccc2Cl)n1CC1CCCO1 (centres undefined) | - | - | - | - | - | .
CCOC(=O)Cc1csc(SCC(=O)N(CC(C)C)c2c(N)n(Cc3ccccc3)c(=O)[nH]c2=O)n1 | - | - | - | . | - | .
CCC(Oc1nc2ccccc2nc1-c1ccccc1NC(C)=O)C(=O)c1ccccc1 (centres undefined) | - | - | - | - | - | .
